# According to PubChem BioAssay (EPA / NIEHS):
# The source holds several records for some structures; these can differ, active in one and inactive in another. Calls of active or inactive are those of the source. Rule for the calls: active = hit-call score of the fitted dose curve at least 0.9, where 1 is the maximum; inactive = score below 0.9.
# Columns and labels:
# [1] = APR_HepG2_NuclearSize_72hr: Apredica 72-hour HepG2 Assay for Nuclear Size (AID 2282925); settings: high-content imaging, actives raise or lower the signal
# Procedure, shortened: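 Nuclear size was read by high-content imaging of Hoechst 33342 stain after formaldehyde fixation. Compounds ran 72 h on HepG2 at 0.39 to 200 uM, with final DMSO 0.5% v/v. Curves fitted both directions relative to DMSO control.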
# [2] = ATG_CRE_CIS: Attagene CIS-FACTORIAL HepG2 Assay for human cAMP Responsive Element (CRE) binding protein 3 (AID 2282926); settings: HepG2 CRE cis-reporter, Attagene multiplexed mRNA; actives raise or lower the signal
# Procedure, shortened: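 Endogenous transcription factor activity read via CRE-regulated reporter transcripts in transfected HepG2 cells. After 24 h exposure, RNA was reverse-transcribed, amplified, fluorescently labelled and sized by capillary electrophoresis; gain or loss fitted against DMSO.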
# [3] = molecular target: CCAAT/enhancer-binding protein beta (Homo sapiens) (UniProt P17676); experiment: ATG_C_EBP_CIS: Attagene CIS-FACTORIAL HepG2 Assay for human CCAAT/Enhancer Binding Protein (C/EBP) beta (AID 2282927); settings: HepG2 Attagene cis-factorial transcription factor reporter; actives raise or lower the signal
# Procedure, shortened: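 Endogenous C/EBPb-driven reporter transcripts measured in transfected human HepG2 cells at 24 h via RT-PCR and capillary electrophoresis of labelled fragments. Activity fitted in both directions relative to DMSO baseline.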
# [4] = ATG_CMV_CIS: Attagene CIS-FACTORIAL HepG2 Assay for human CMV (Internal Marker) (AID 2282928); settings: HepG2 CMV promoter reporter, transcription factor profiling; actives raise or lower the signal;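 note: endpoint acts as a background internal control marker rather than a target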
# Procedure, shortened: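 Fluorescence intensity of RT-PCR-derived reporter fragments, resolved by capillary electrophoresis, gives the signal. HepG2 liver cells bearing transfected cis-element reporters were treated 24 h; activity in either direction was fit relative to DMSO-treated controls.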
# [5] = ATG_DR4_LXR_CIS: Attagene CIS-FACTORIAL HepG2 Assay for human Liver X Receptor (LXR), DR4 submotif (AID 2282929); settings: HepG2 Attagene DR4 cis-reporter, mRNA transcription; actives raise or lower the signal
# Procedure, shortened: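 Total RNA from 24 h-treated, MRTU-transfected HepG2 cells underwent reverse transcription, PCR, fluorescent primer extension and restriction digestion before capillary electrophoresis. Both increases and decreases in reporter signal were fitted against DMSO.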
# [6] = molecular target: Aryl hydrocarbon receptor (Homo sapiens) (UniProt P35869); experiment: ATG_Ahr_CIS: Attagene CIS-FACTORIAL HepG2 Assay for human Aryl Hydrocarbon Receptor (Ahr) (AID 2282930); settings: HepG2 AhR cis-factorial reporter transcription; actives raise or lower the signal
# Procedure, shortened: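 Reporter mRNA levels, quantified by RT-PCR and fluorescent capillary electrophoresis, reflect endogenous AhR transcriptional activity in HepG2 cells carrying transfected cis-promoter reporter constructs. Readout at 24 h post-dose; gain or loss fitted against DMSO baseline.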
# [7] = ATG_AP_1_CIS: Attagene CIS-FACTORIAL HepG2 Assay for human Activator Protein 1 (AP-1) (AID 2282931); settings: HepG2 Attagene cis-factorial AP-1 reporter mRNA; actives raise or lower the signal
# Procedure, shortened: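 HepG2, transient cis-reporter transfection; 24 h; readout RT-PCR/CE fluorescence; DMSO baseline, gain and loss fitted.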
# [8] = ATG_AP_2_CIS: Attagene CIS-FACTORIAL HepG2 Assay for human Activator Protein 2 (AP-2) (AID 2282932); settings: HepG2 AP-2 cis-reporter, Attagene transcription factor profiling; actives raise or lower the signal
# Procedure, shortened: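 Endogenous transcription factor activity is reported through transfected multiplex reporter constructs in HepG2, after 24 h of compound exposure. Transcripts were quantified by RT-PCR and capillary electrophoresis of fluorescent fragments. Bidirectional fit against DMSO.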
# [9] = ATG_BRE_CIS: Attagene CIS-FACTORIAL HepG2 Assay for human Bone Morphogenetic Protein (BMP) Response Element (BRE) (AID 2282933); settings: HepG2 BMP response element reporter, Attagene transcription factor profiling; actives raise or lower the signal
# Procedure, shortened: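 Endogenous transcription factor activity read in transiently transfected HepG2 cells after 24 h chemical exposure. Bidirectional curve fitting against DMSO; readout is reporter transcript level by RT-PCR with capillary electrophoresis of labelled products.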
# [10] = molecular target: Retinoic acid receptor alpha (Homo sapiens) (UniProt P10276); experiment: ATG_DR5_RAR_CIS: Attagene CIS-FACTORIAL HepG2 Assay for human Retinoic Acid Receptor Alpha (RARE), DR5 submotif (AID 2282934); settings: HepG2 Attagene cis-factorial RARE DR5 reporter, mRNA; actives raise or lower the signal;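 for AC50: reporter responds to endogenous RAR alpha beta and gamma in HepG2 not RARA alone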
# Procedure, shortened: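 Reporter transcripts from a DR5-regulated unit, measured via RT-PCR plus capillary electrophoresis, reflect endogenous RAR activity in transiently transfected human HepG2 liver cells. Exposure lasted 24 h; gain or loss of signal scored against DMSO.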
# [11] = molecular target: Transcription factor E2F1 (Homo sapiens) (UniProt Q01094); experiment: ATG_E2F_CIS: Attagene CIS-FACTORIAL HepG2 Assay for human E2F Transcription Factor 1 (AID 2282935); settings: HepG2 Attagene cis-reporter, E2F reporter RNA transcripts; actives raise or lower the signal
# Procedure, shortened: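 Gain or loss of reporter transcript, fitted against DMSO, reflects E2F1-driven transcription. Transiently transfected HepG2 dosed 24 h before RNA isolation. Quantified by fluorescent RT-PCR products separated by capillary electrophoresis.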
# [12] = ATG_E_Box_CIS: Attagene CIS-FACTORIAL HepG2 Assay for human Enhancer Box (E-box) (AID 2282936); settings: HepG2 E-box cis-reporter transcription, actives raise or lower the signal
# Procedure, shortened: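 E-box-driven reporter transcripts measured in transiently transfected HepG2 after 24 h exposure: RNA reverse-transcribed, PCR-amplified, fluorescently labelled, digested and resolved by capillary electrophoresis. Gain or loss relative to DMSO.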
# [13] = ATG_M_61_CIS: Attagene CIS-FACTORIAL HepG2 Assay for M61 Transcription Factor (Internal Marker) (AID 2282937); settings: HepG2 Attagene CIS-FACTORIAL M61 internal marker reporter; actives raise or lower the signal
# Procedure, shortened: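 Transfect HepG2 with MRTUs; dose 24 h; isolate RNA; reverse-transcribe with DNase I treatment; PCR-amplify, FAM-label and cut with HpaI for 2 h at 37 C; resolve by CE. Bidirectional fitting against DMSO.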
# [14] = ATG_EGR_CIS: Attagene CIS-FACTORIAL HepG2 Assay for human Early Growth Response 1 (EGR1) (AID 2282938); settings: HepG2 Attagene CIS-FACTORIAL EGR reporter mRNA; actives raise or lower the signal
# Procedure, shortened: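 After a 24 h treatment of transiently transfected HepG2 cells, total RNA was reverse-transcribed and reporter sequences PCR-amplified, labelled and run on capillary electrophoresis. Reporters sit under cis-regulatory promoters sensing endogenous factors.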
# [15] = ATG_M_19_CIS: Attagene CIS-FACTORIAL HepG2 Assay for M19 Transcription Factor (Internal Marker) (AID 2282939); settings: HepG2 Attagene CIS-FACTORIAL M19 internal marker reporter; actives raise or lower the signal
# Procedure, shortened: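 Internal marker readout, fitted in both directions against DMSO, from HepG2 cells carrying transfected cis-element reporter constructs; RT-PCR and capillary electrophoresis of reporter mRNA after 24 h exposure.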
# [16] = ATG_ERE_CIS: Attagene CIS-FACTORIAL HepG2 Assay for Estrogen Response Element (ERE) (AID 2282940); settings: HepG2 ERE cis-reporter, Attagene RNA transcript; actives raise or lower the signal
# Procedure, shortened: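 After 24 h compound treatment, RNA from transfected HepG2 cells was reverse-transcribed, reporter cDNA PCR-amplified, FAM-labelled, HpaI-cut and resolved by capillary electrophoresis. ERE-driven cis reporter transcripts reflect endogenous factors; gain or loss scored against DMSO.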
# [17] = ATG_Ets_CIS: Attagene CIS-FACTORIAL HepG2 Assay for human Erythroblast Transformation Specific (ETS) (AID 2282941); settings: HepG2 ETS cis-reporter transcription, actives raise or lower the signal
# Procedure, shortened: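 Multiplexed reporter transcript profiling: HepG2, 24 h treatment, total RNA to cDNA, PCR, 6-FAM labelling, HpaI cut, capillary electrophoresis. Gain- or loss-of-signal fitted against DMSO.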
# [18] = molecular target: Hepatocyte nuclear factor 3-beta (Homo sapiens) (UniProt Q9Y261); experiment: ATG_FoxA2_CIS: Attagene CIS-FACTORIAL HepG2 Assay for human Forkhead box A2 (FOXA2) (AID 2282942); settings: HepG2 cis-reporter transcription factor activity, 24 h; actives raise or lower the signal
# Procedure, shortened: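 24 h dosing of HepG2 bearing cis-reporter constructs; mRNA readout by RT-PCR/CE fluorescence; bidirectional fit, DMSO baseline.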
# [19] = ATG_FoxO_CIS: Attagene CIS-FACTORIAL HepG2 Assay for human Forkhead box O (FoxO) (AID 2282943); settings: HepG2 Attagene cis-reporter, FoxO element, mRNA; actives raise or lower the signal
# Procedure, shortened: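 Endogenous transcription factor activity read from multiplexed cis-promoter reporter transcripts in transiently transfected HepG2, 24 h after dosing. Reporter RNA measured via RT-PCR plus capillary electrophoresis of FAM-labeled products; gain or loss relative to DMSO.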
# [20] = ATG_GATA_CIS: Attagene CIS-FACTORIAL HepG2 Assay for human GATA Binding Protein (AID 2282944); settings: HepG2 GATA cis-element reporter, Attagene multiplex mRNA; actives raise or lower the signal
# Procedure, shortened: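 Reporter transcripts from a GATA cis-regulated unit, among multiplexed reporters in transfected HepG2 cells, were measured by RT-PCR with capillary electrophoresis after 24 h dosing. Induction or loss scored relative to DMSO.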
# Sequence of Transcription factor E2F1 (Homo sapiens) (Q01094 whole entry, looked up): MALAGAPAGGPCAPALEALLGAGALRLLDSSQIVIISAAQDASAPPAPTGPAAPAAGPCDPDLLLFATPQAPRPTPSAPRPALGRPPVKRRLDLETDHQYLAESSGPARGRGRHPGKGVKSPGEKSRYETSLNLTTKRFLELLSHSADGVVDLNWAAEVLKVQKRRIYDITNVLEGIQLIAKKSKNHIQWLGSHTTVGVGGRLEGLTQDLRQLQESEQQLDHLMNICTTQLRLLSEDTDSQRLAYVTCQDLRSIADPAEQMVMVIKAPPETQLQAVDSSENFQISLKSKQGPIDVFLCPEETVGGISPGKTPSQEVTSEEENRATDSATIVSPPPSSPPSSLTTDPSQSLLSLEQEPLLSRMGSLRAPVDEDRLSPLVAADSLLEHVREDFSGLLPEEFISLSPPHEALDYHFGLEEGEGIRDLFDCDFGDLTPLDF
# Sequence of Hepatocyte nuclear factor 3-beta (Homo sapiens) (Q9Y261 whole entry, looked up): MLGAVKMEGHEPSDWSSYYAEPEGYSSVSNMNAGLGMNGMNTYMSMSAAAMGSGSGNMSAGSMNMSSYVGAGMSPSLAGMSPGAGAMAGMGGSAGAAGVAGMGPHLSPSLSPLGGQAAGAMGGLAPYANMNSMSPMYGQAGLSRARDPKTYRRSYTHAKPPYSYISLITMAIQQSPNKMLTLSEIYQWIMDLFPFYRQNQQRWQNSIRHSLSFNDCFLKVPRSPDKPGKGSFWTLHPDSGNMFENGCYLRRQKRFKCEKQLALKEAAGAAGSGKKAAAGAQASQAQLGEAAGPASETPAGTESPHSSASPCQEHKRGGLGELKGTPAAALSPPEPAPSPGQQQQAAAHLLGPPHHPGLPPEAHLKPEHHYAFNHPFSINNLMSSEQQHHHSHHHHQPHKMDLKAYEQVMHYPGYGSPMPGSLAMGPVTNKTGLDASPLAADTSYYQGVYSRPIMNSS
# Sequence of Aryl hydrocarbon receptor (Homo sapiens) (P35869 whole entry, looked up): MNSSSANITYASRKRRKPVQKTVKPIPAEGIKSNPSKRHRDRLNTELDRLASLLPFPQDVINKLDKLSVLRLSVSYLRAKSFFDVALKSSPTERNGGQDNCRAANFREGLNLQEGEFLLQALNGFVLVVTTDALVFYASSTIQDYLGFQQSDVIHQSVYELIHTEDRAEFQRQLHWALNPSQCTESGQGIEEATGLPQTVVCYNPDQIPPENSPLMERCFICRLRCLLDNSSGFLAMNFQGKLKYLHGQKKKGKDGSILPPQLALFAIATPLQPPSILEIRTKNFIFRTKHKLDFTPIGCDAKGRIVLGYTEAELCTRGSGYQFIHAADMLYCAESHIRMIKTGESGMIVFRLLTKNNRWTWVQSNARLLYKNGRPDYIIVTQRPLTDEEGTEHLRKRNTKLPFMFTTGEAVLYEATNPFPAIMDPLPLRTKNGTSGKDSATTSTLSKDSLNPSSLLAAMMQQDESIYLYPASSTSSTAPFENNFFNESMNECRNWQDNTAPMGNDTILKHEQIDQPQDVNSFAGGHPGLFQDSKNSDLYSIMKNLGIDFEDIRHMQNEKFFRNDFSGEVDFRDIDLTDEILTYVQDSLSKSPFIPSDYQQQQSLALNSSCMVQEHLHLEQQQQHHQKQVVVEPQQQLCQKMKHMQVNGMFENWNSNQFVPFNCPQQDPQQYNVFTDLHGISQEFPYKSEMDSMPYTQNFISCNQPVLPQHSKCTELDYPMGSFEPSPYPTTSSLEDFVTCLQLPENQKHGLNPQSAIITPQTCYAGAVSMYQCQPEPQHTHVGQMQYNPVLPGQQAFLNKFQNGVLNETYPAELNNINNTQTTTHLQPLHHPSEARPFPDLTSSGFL
# Sequence of Retinoic acid receptor alpha (Homo sapiens) (P10276 whole entry, looked up): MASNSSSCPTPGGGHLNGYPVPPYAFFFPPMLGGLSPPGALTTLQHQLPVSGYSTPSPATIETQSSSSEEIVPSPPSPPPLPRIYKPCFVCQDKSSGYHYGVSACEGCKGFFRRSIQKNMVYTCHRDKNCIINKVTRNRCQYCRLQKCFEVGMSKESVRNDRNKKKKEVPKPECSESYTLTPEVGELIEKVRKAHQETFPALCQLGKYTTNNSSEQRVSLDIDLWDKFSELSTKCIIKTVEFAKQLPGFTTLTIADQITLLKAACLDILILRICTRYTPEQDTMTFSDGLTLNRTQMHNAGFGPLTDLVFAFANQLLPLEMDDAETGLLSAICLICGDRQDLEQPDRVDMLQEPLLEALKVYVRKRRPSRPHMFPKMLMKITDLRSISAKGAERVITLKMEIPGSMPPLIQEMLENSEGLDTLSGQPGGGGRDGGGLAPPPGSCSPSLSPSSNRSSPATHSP
# Sequence of CCAAT/enhancer-binding protein beta (Homo sapiens) (P17676 whole entry, looked up, the tested form may be a part): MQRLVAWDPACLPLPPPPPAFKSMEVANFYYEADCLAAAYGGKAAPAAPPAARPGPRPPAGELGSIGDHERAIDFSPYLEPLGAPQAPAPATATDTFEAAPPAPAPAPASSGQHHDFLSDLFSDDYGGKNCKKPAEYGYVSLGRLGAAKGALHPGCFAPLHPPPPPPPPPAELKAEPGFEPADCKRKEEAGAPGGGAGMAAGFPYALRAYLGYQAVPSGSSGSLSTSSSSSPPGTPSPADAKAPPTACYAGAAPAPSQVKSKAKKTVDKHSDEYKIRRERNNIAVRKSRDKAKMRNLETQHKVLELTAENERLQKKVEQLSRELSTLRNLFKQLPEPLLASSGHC
compound,measurement,setting,value
COC(=O)c1ccccc1C(=O)OC,outcome,[1],inactive
same,outcome,[2],inactive
same,outcome,[3],inactive
same,outcome,[4],inactive
same,outcome,[5],inactive
same,outcome,[6],inactive
same,outcome,[7],inactive
same,outcome,[8],inactive
same,outcome,[9],inactive
same,outcome,[10],inactive
same,outcome,[11],inactive
same,outcome,[12],inactive
same,outcome,[13],inactive
same,outcome,[14],inactive
same,outcome,[15],inactive
same,outcome,[16],inactive
same,outcome,[17],inactive
same,outcome,[18],inactive
same,outcome,[19],inactive
same,outcome,[20],inactive
CCCC1COC(Cn2cncn2)(c2ccc(Cl)cc2Cl)O1 (centres undefined),outcome,[1],inactive
same,outcome,[2],inactive
same,outcome,[3],inactive
same,AC50,[4],50 µM (active)
same,outcome,[4],inactive
same,outcome,[5],inactive
same,AC50,[6],25 µM (active)
same,outcome,[6],inactive
same,AC50,[7],50 µM (active)
same,outcome,[7],inactive
same,outcome,[8],inactive
same,AC50,[9],29.7 µM (active)
same,outcome,[9],inactive
same,AC50,[10],6.97 µM (active)
same,outcome,[10],inactive
same,AC50,[11],85.1 µM (active)
same,outcome,[11],inactive
same,outcome,[12],inactive
same,outcome,[13],inactive
same,outcome,[14],inactive
same,outcome,[15],inactive
same,AC50,[16],1.71 µM (active)
same,outcome,[16],inactive
same,AC50,[17],58 µM (active)
same,outcome,[17],inactive
same,outcome,[18],inactive
same,outcome,[19],inactive
same,outcome,[20],inactive
CCON=C(CC)C1=C(O)CC(c2c(C)cc(C)cc2C)CC1=O (centres undefined),outcome,[1],inactive
same,outcome,[2],inactive
same,outcome,[3],inactive
same,outcome,[4],inactive
same,outcome,[5],inactive
same,outcome,[6],inactive
same,outcome,[7],inactive
same,outcome,[8],inactive
same,outcome,[9],inactive
same,outcome,[10],inactive
same,outcome,[11],inactive
same,outcome,[12],inactive
same,outcome,[13],inactive
same,outcome,[14],inactive
same,outcome,[15],inactive
same,outcome,[16],inactive
same,outcome,[17],inactive
same,outcome,[18],inactive
same,outcome,[19],inactive
same,outcome,[20],inactive
CON(C)C(=O)Nc1ccc(Cl)c(Cl)c1,outcome,[1],inactive
same,outcome,[2],inactive
same,outcome,[3],inactive
same,AC50,[4],55.6 µM (active)
same,outcome,[4],inactive
same,outcome,[5],inactive
same,AC50,[6],27.4 µM (active) [middle of 4 runs]
same,outcome,[7],inactive
same,outcome,[8],inactive
same,outcome,[9],inactive
same,outcome,[10],inactive
same,outcome,[11],inactive
same,outcome,[12],inactive
same,outcome,[13],inactive
same,outcome,[14],inactive
same,outcome,[15],inactive
same,outcome,[16],inactive
same,outcome,[17],inactive
same,outcome,[18],inactive
same,outcome,[19],inactive
same,outcome,[20],inactive
CCCCNC(=O)n1c(NC(=O)OC)nc2ccccc21,outcome,[1],inactive
same,outcome,[2],inactive
same,outcome,[3],inactive
same,outcome,[4],inactive
same,outcome,[5],inactive
same,outcome,[6],inactive
same,outcome,[7],inactive
same,outcome,[8],inactive
same,outcome,[9],inactive
same,outcome,[10],inactive
same,outcome,[11],inactive
same,outcome,[12],inactive
same,outcome,[13],inactive
same,outcome,[14],inactive
same,outcome,[15],inactive
same,outcome,[16],inactive
same,outcome,[17],inactive
same,outcome,[18],inactive
same,outcome,[19],inactive
same,outcome,[20],inactive
